We go through 84 molecules from PubChem BioAssay AID743287 (Broad Institute, 2014).

In all, about 370,000 compounds went through this assay and about 2,300 (0.62%) were called active. The full list was thinned out, with actives kept by preference. A number with no mark means an inactive call.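 The calls were made as follows: active = lowest replicate activation of at least 40%, so every replicate reaches that level; inactive = the rest.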

This experiment in a line: primary screen for activators of insulin secretion dependent on glucose, INS-1E cells, GLuc reporter luminescence (AID 743287).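 Also: 0% = median of neutral control wells and 100% = median of IBMX positive control wells.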 Conditions: INS-1E GLuc reporter insulin secretion, 2-3 h, at 16.6 µM, stronger effect = higher value.
`CN(CC(=O)Nc1ccc(C(N)=O)cc1)S(=O)(=O)c1ccc2c(c1)OCCO2`: the activation was -7.44%. As to `O=C(COC(=O)c1cccc(Cl)c1)Nc1ccc2[nH]c(=O)[nH]c2c1`, the activation was 5.13%. Next, `COC(=O)c1c(C)oc(C)c1S(=O)(=O)NCc1ccc(Cl)cc1`: 15.9%.

Consider `O=S(=O)(NCC[C@H]1CC[C@@H](NS(=O)(=O)c2cccc(Cl)c2)[C@@H](CO)O1)c1cccc(F)c1`, for which the activation was -5.04%.

With `COc1ccc(CCNC(=O)c2nnc(CS(=O)(=O)c3ccccc3)o2)cc1OC`, the activation is 6.41%. In the case of `O=C(O)CCCCCCCCCC[n+]1ccccc1` it was 91.6% (active); in that of `O=C(CSc1nc2[nH]ncc2c(=O)[nH]1)Nc1ccc(F)cc1`, 5.73%; in that of `CN(C)C(=O)[C@@H]1[C@@H](CO)[C@@H]2Cn3c(ccc(-c4ccccc4)c3=O)[C@@H]2N1CCC(F)(F)F`, 21.1%. In the case of `COc1cccc(CNC(=O)c2cc3c(c(-c4cccc(-c5ccc(C#N)cc5)c4)n2)[C@@H](CCO)N([S@](=O)C(C)(C)C)C3)c1` it was 11.4%; in that of `Cc1ccc(S(=O)(=O)N(C)C[C@@H]2Oc3ccc(NC(=O)Nc4ccc(F)cc4)cc3C(=O)N([C@H](C)CO)C[C@@H]2C)cc1`, -24.3%. Next, `COc1ccc(-c2c(NC(=O)c3ccco3)oc3ccc(Cl)cc3c2=O)cc1`: 106% (active). On to `C[C@@H]1CN([C@H](C)CO)C(=O)c2cccc(NC(=O)CCCCCC(=O)Nc3ccccc3N)c2O[C@H]1CN(C)CC1CCCCC1`, for which the activation is -3.22%. For `COc1cc2c(cc1OC)/C(=C/C(=O)c1ccc(NC(C)=O)cc1)NCC2`, the activation is 70% (active). In the case of `CCCCCc1c(Cc2ccccc2)ncn1CCc1ccccc1OC` it was 70% (active); in that of `C[C@@H]1CN([C@H](C)CO)C(=O)c2cc(NS(=O)(=O)c3ccc(F)cc3)ccc2O[C@@H]1CN(C)S(C)(=O)=O`, 12.8%. In the case of `COCc1ccc(CN2CCC(Oc3ccc(C(=O)NCc4ccccn4)cc3)CC2)o1` it was 2.23%; in that of `CC(C)(C)c1ccc(S(=O)(=O)NC(=O)C2(C)CCN2C(=O)CC2CC2)cc1` (centres undefined), 7.26%. Next, `O=C(O)CCCN1C(=O)c2ccccc2Sc2ncccc21`: 3.02%; `COC(=O)C1=C(C)N(C)C(=S)NC1c1cc(OC)ccc1OC` (centres undefined): -51%; `O=C(C[C@H]1C[C@H]2c3cc(NC(=O)NC4CCCC4)ccc3O[C@H]2[C@@H](CO)O1)NCc1ccc(-c2ccccc2)cc1`: -0.703%. `Cc1ccc(C)c(NC(=O)NNC(=O)c2ccc3ccccc3c2O)c1`: the activation is -0.162%. In the case of `C[C@H](CO)N1C[C@H](C)[C@@H](CN(C)S(=O)(=O)c2cccc(F)c2)Oc2ncc(-c3cccc(F)c3)cc2C1=O` it was 3.46%; in that of `COc1cc(/C=N/NC(=O)Nc2ccccc2)ccc1OCCOc1ccccc1C`, 169% (active); in that of `CN1C(=O)c2cc(NC(=O)C3CCC3)ccc2OC[C@@H]2O[C@@H](CC(=O)NCc3ccccc3F)CC[C@@H]21`, 19.7%. In the case of `COc1ccc(CCNC(=O)C(=O)NCc2ccccc2C)cc1OC` it was 30.4%; in that of `COc1ccc(CN(C)C[C@H]2OCCCC[C@H](C)Oc3ccc(NS(=O)(=O)c4ccc(C)cc4)cc3C(=O)N([C@@H](C)CO)C[C@H]2C)cc1`, -29.4%; in that of `C[C@@H]1CN([C@@H](C)CO)C(=O)c2cc(NC(=O)Nc3ccccc3)ccc2O[C@H]1CN(C)S(=O)(=O)c1ccccc1`, 6.36%. Next, `CCC[C@H]1CCCC/C=C\CCCC(=O)OCCN1C(=O)OC(C)(C)C`: 66.4% (active); `CCOC(=O)C1(Cc2cccc(OC)c2)CCCN(S(=O)(=O)c2cccnc2)C1` (centres undefined): -3.61%.

For `O=C(NCC1CCCCC1)c1cc(S(=O)(=O)N2CCCCC2)ccc1N1CCOCC1`, the activation was -3.7%. Next, `COCCCNC(=O)CCc1nc2cccnc2n1Cc1ccc(OC)cc1`: 10.4%; `Cc1cccc(CS(=O)(=O)c2ncc(Cl)c(C(=O)Nc3ccc(F)cc3)n2)c1`: 44.8% (active); `O=C(Nc1ccccc1F)N1CC(=O)N2[C@H](CO)[C@H](c3ccc(C#CC4CC4)cc3)[C@@H]2C1`: -9.47%. `Cc1ccc2nc(CN(C)C(=O)[C@@H](Cc3ccccc3)NC(=O)[C@H]3O[C@@H](n4ccc(=O)[nH]c4=O)[C@H](O)[C@@H]3O)[nH]c2c1`: the activation is 42.3% (active). Next, `C[C@H](CO)N1C[C@H](C)[C@H](CN(C)S(C)(=O)=O)Oc2ncc(C3=CCCC3)cc2C1=O`: 23.9%. Consider `O=C(CC1CC1)N1[C@@H](CO)[C@H](c2ccccc2)C12CN(Cc1cccnc1)C2`, for which the activation was 2.36%. Next, `CC(=O)Nc1cc(-c2ccc(N3CCN(C)CC3)cc2)cn2c(-c3cccc(C(=O)N(C)C)c3)cnc12`: 40.3% (active); `COc1ccc(CCNC(=O)CSc2nnc3ccc(-c4ccncc4)nn23)cc1`: 4.35%; `CCOc1ncccc1C(=O)NCCc1ccc(OC)cc1`: 35.2%.

As to `CCOC(=O)c1c(NC(=O)C2CCN(S(=O)(=O)c3ccc(Cl)cc3)CC2)sc2c1CCCC2`, the activation was -4.47%.

`C=CCn1cc(Cl)cc(C(=O)Nc2ccccc2)c1=O`: the activation is 98.4% (active). As to `CCCNC(=O)N1CC(=O)N2[C@H](CO)[C@@H](c3ccc(-c4ccc(F)cc4)cc3)[C@H]2C1`, the activation is -19.7%. In the case of `C/C(=N/NC(=O)CSc1ccccn1)c1ccc([N+](=O)[O-])cc1` it was 3.45%; in that of `O=C(COc1cccc2c1CCNC2=O)NC1CCCCC1`, 44.9% (active). In the case of `O=C(C[C@@H]1CC[C@@H]2[C@H](COC[C@H](O)CN2S(=O)(=O)c2ccccc2)O1)N[C@H]1CCN(Cc2ccccc2)C1` it was 4.06%; in that of `COc1ccc2c3c([nH]c2c1)[C@H](CO)N(CC1CC1)CC31CN(C(=O)Nc2cccc(F)c2)C1`, -17.2%.

Regarding `Cc1ccc(OCCC(=O)OCC(=O)N2c3ccccc3NC(=O)C2(C)C)cc1`, the activation was -29.1%. Turning to `Nc1[nH]c(C(=O)c2ccccc2)c(-c2ccc(Br)cc2)c1C(=O)NC1CC1`, the activation was 2.55%. Next, `CCCC(=O)Nc1ccc2c(c1)C(=O)N(C)[C@@H]1CC[C@H](CC(=O)NCCOC)O[C@H]1CO2`: -1.04%. Next, `C[C@H](CO)N1C[C@H](C)[C@@H](CN(C)C(=O)Cc2ccncc2)Oc2ncc(C#CCN(C)C)cc2C1=O`: 36.3%; `Cc1cccc(-c2ccc(C3[C@@H]4CN(C(=O)Nc5ccc(C(F)(F)F)cc5)C[C@H]3N4)cc2)c1` (some centres undefined): 763% (active); `COc1ccc(C(=O)N(C)Cc2ccc(OC)c(OC)c2OC)cc1S(=O)(=O)N1CCOCC1`: -3.04%.

On to `Cc1ccc(NC(=O)CSc2nnc(COc3ccccc3C)o2)cc1`, for which the activation was 6.85%. In the case of `CCOC(=O)c1oc2ccccc2c1NC(=O)c1cccs1` it was 77.1% (active); in that of `COc1ccc2c3c(n(C)c2c1)[C@@H](CO)N(Cc1ccccc1OC)CC31CN(CC2CCOCC2)C1`, 10%; in that of `COc1ccc(COC(=O)c2n[nH]c3ccccc23)cc1F`, -12.2%. Next, `CCN(CC)S(=O)(=O)c1ccc2nc(COC(=O)c3n[nH]c4ccccc34)[nH]c2c1`: 57.7% (active). Next, `COc1cccc(C#Cc2ccc([C@@H]3[C@H]4CN(C(=O)Cc5ccccc5)CC(=O)N4[C@H]3CO)cc2)c1`: 6.19%; `COc1ccc2c3c(n(C)c2c1)[C@@H](CO)NCC31CN(S(=O)(=O)c2cccc(C)c2)C1`: 14.9%; `CN(C)CC(=O)N1CC2(C1)[C@H](c1ccccc1)[C@H](CO)N2C(=O)C1CC1`: 10.8%. Take `CCCN(CCC)C(=S)Nc1cc(C(=O)OC)ccc1C(=O)OC`: the activation was 20.1%. Next, `COc1ccc(Cl)cc1NC(=O)CN(C)CC(=O)Nc1ccc2c(c1)OCO2`: -15.8%; `O=C(C[C@@H]1CC[C@H](NC(=O)C2CC2)[C@@H](CO)O1)NCc1ccncc1`: -4.07%. In the case of `Nc1[nH]c(C(=O)c2ccccc2)c(-c2ccncc2)c1C(=O)NCc1cccc2ccccc12` it was 49.2% (active); in that of `COc1ccccc1CNC(=O)C[C@H]1C[C@@H]2c3cc(NC(=O)Nc4ccccc4F)ccc3O[C@@H]2[C@H](CO)O1`, 13.4%; in that of `Cc1cccc(-c2c(NC(=O)c3ccco3)oc3ccc(Cl)cc3c2=O)c1`, -13.2%. In the case of `NC(=O)c1oc2ccccc2c1NC(=O)Cc1ccccc1` it was 9.27%. Regarding `O=C(CN(CC1CCCO1)C(=O)CNS(=O)(=O)c1ccc(F)cc1)NCc1ccco1` (centres undefined), the activation is 16.2%. Turning to `CCC(=O)N(C)C[C@@H]1Oc2cc(C#CCOC)ccc2S(=O)(=O)N([C@H](C)CO)C[C@H]1C`, the activation is 8.1%.

Consider `CC(C)NC(=O)N(C)C[C@@H]1Oc2ncc(C3=CCCCC3)cc2C(=O)N([C@H](C)CO)C[C@@H]1C`, for which the activation is -12.5%. In the case of `C[C@@H]1CCCCO[C@H](CN(C)C(=O)Cc2ccccc2)[C@H](C)CN([C@@H](C)CO)C(=O)c2cc(NS(=O)(=O)c3ccc(F)cc3)ccc2O1` it was -21.1%; in that of `CO[C@H]1CN(C)C(=O)c2cc(NS(C)(=O)=O)ccc2OC[C@@H](C)N(C(=O)NC(C)C)C[C@@H]1C`, 8.6%.

For the molecule `Cc1ccnc(NS(=O)(=O)c2ccc(NC(=O)c3oc4ccccc4c3C)cc2)n1`, the activation was -7.58%. In the case of `C[C@@H]1CCCCO[C@@H](CN(C)S(=O)(=O)c2cn(C)cn2)[C@H](C)CN([C@@H](C)CO)C(=O)c2cc(NC(=O)Nc3ccccc3)ccc2O1` it was 20.9%; in that of `CC=CCn1c(SCCCc2ccccc2)nc2c1c(=O)[nH]c(=O)n2C`, 3.95%; in that of `C=CS(=O)c1sc(Cl)c(N2CCOCC2)c1[N+](=O)[O-]` (centres undefined), 99.9% (active). With `CC(C)NC(=O)Nc1ccc2c(c1)C(=O)N(C)[C@H]1CC[C@H](CC(=O)NCC3CCCCC3)O[C@@H]1CO2`, the activation was 5.93%. In the case of `O=C(COc1ccc(-c2ccccc2)cc1)NN=C1CCCC1`, the activation was 11%. Next, `C[C@@H]1CN([C@H](C)CO)C(=O)Cc2cc(NC(=O)Nc3ccc(C(F)(F)F)cc3)ccc2O[C@@H]1CN(C)S(=O)(=O)c1ccccc1`: 7.64%; `COc1ccc(-c2ccccc2[C@@H]2[C@@H](C#N)N(C(=O)NC3CCCC3)[C@H]2CO)cc1`: -19.5%; `CCCN(C)C[C@@H]1OCCCC[C@H](C)Oc2ccc(NS(=O)(=O)c3ccc(C)cc3)cc2C(=O)N([C@H](C)CO)C[C@@H]1C`: 7.05%.

With `O=C(Nc1cc(F)ccc1F)N1CCCCN2[C@H](CO)[C@@H](c3ccc(-c4cccnc4)cc3)[C@@H]2C1`, the activation was -2.5%. Next, `OC(c1ccc(Cl)cc1)C(CN1CCOCC1)c1ccccc1` (centres undefined): 225% (active); `C[C@H]1CN([C@@H](C)CO)C(=O)c2cc(NC(=O)C3CCCCC3)ccc2O[C@H]1CN(C)S(=O)(=O)c1cn(C)cn1`: 17.4%.
